PubChem BioAssay (NCATS)
Records with an inconclusive call do not appear. Active and inactive are the calls of the source. Unless noted, calls come from the whole dose curve; as a rule, active = well fitted curve in the direction sought with a large enough effect; inconclusive = small, poorly fitted or top-dose-only effect, or another doubt; inactive = no such curve, though single readings can be large; an effect the other way counts as inactive or inconclusive.

Key:
[1] = Validation of Assay for Modulators of Lamin A Splicing (AID 1459; active = well fitted curve in the direction sought with a large enough effect in the signal ratio; the % refers to the signal ratio;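 note: cells exposed to compound for two days before reading; ratio rise marks activators and ratio drop marks inhibitors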)
In short: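 Splicing correction is reported by an EGFP-containing lamin A minigene in stably transfected S3 HeLa cells, while DsRed2 controls for viability and nonspecific signal. Cells are exposed to compounds for 48 hrs before the GFP over RFP ratio is taken.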

[2] = target: DNA repair nuclease/redox regulator APEX1 (Homo sapiens) (UniProt P27695); assay: qHTS Validation Assay for Inhibitors of the Human Apurinic/apyrimidinic Endonuclease 1 (APE1) (AID 1705;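 note: TAMRA fluorescence gain over two minutes as APE1 cuts a quenched THF abasic duplex; series mostly up to about 57 µM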)
Chain of DNA repair nuclease/redox regulator APEX1 (Homo sapiens) (P27695 whole entry, looked up): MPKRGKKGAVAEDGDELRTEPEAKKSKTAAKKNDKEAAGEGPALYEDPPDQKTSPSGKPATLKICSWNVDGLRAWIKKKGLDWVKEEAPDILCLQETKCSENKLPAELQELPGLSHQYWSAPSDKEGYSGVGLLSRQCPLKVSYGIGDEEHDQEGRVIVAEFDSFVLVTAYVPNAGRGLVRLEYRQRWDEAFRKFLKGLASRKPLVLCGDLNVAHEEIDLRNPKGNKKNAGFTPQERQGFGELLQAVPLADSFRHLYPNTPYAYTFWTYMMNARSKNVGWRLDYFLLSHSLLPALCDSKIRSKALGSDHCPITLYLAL
In short: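 Endonuclease activity of human APE1 is followed as dequenching when the enzyme incises a tetrahydrofuran abasic site in a short duplex labelled 5'-TAMRA/3'-BHQ-2 (50 nM final), after 15 min enzyme–compound preincubation at room temperature.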

[3] = Counterscreen for APE1 Inhibitors: Fluorescent Dye Displacement Validation Assay (AID 1707)
In short: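 Compounds are scored by their ability to displace Thiazole Orange (250 nM) from a 50 nM TAMRA-tagged duplex bearing a tetrahydrofuran abasic site. Buffer is 50 mM Tris-HCl pH7.5, 50mM NaCl, 2 mM MgCl2, 0.01% Tween-20.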

[4] = target: Endonuclease 4 (Escherichia coli (strain K12)) (UniProt P0A6C1); assay: Counterscreen for APE1 Inhibitors: qHTS Validation Assay for Inhibitors of Endonuclease IV (AID 1708)
In short: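 Cleavage of a quenched abasic-site DNA duplex (50 nM, 5'-TAMRA, 3'-BHQ-2) by 2 nM enzyme is followed as fluorescence increase. Compounds are preincubated with enzyme 15 min at room temperature before substrate addition.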

[5] = qHTS for differential inhibitors of proliferation of Plasmodium falciparum line 7G8 (AID 1815);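 note: parasite growth measured after three days of incubation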
[6] = qHTS for differential inhibitors of proliferation of Plasmodium falciparum line GB4 (AID 1816);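 note: parasite growth measured after 72 h incubation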
[7] = qHTS for differential inhibitors of proliferation of Plasmodium falciparum line 3D7 (AID 1876);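 note: parasite growth measured after three days of culture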
[8] = qHTS for differential inhibitors of proliferation of Plasmodium falciparum line D10 (AID 1877);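 note: parasites grown with compound for 72 h before DNA staining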
[9] = qHTS for differential inhibitors of proliferation of Plasmodium falciparum line Dd2 (AID 1882);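 note: series mostly up to about 29 µM; compound exposure of 72 h on infected erythrocytes; nearly all actives have a fitted effect of over 65% in size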
In short: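 SYBR Green I DNA fluorescence read-out, ex 485/em 535 nm. Signals were normalized to 0.29 uM artemisinin and DMSO wells, then corrected using vehicle-only plates flanking each stack. Parasite growth ran 72 h in erythrocytes before lysis.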

Measured: outcome

CCNC(=O)[C@H]1O[C@@H](n2cnc3c(N)nc(NCCc4ccc(CCC(=O)O)cc4)nc32)[C@H](O)[C@H]1O
inactive: [1] | [2] | [3] | [4] | [5] | [6] | [7] | [8] | [9]
